# From PubChem BioAssay (EPA / NIEHS)
# Records with an inconclusive call do not appear. Active and inactive are the calls of the source. Rule for the calls: active = hit-call score of the fitted dose curve at least 0.9, where 1 is the maximum; inconclusive = response in the unintended direction; inactive = score below 0.9.
# Test system: Sodium/Iodide Symporter (NIS), SLC5A5 (gene 6528)
# Experiment: CPHEA_Stoker_NIS_Inhibition_RAIU: CPHEA's Radioactive Iodide Uptake (RAIU) Assay for Sodium/Iodide Symporter (NIS) Inhibition, Stoker and Laws Labs (AID 2283841)
# Experimental: CPHEA_Stoker_NIS is a cell-based, single-readout assay that uses hNIS-HEK293T-EPA, a novel human kidney cell line expressing human NIS, with measurements taken at 2 hours after chemical dosing in a 96-well plate. This radioactive iodide uptake (RAIU) assay is used to identify inhibitors of NIS-mediated iodide uptake. A parallel cytoxicity assay (Cell Titer Glo, Promega) was also run in the same cell line.CPHEA_Stoker_NIS_Inhibition_RAIU is one of 2 assay components measured from the CPHEA_Stoker_NIS assay. It is designed to make measurements of radioactive substrate uptake to understand transporter function, as detected with 125-i signals by MicroBeta radioactivity plate reader technology.Data from the assay component CPHEA_Stoker_NIS_Inhibition_RAIU was analyzed at the endpoint, CPHEA_Stoker_NIS_Inhibition_RAIU, in the positive analysis fitting direction relative to DMSO as the negative control and baseline of activity. Measures of radioactive substrate uptake for loss-of-signal activity can be used to understand the effects on transporter function at the pathway level as they relate to the sodium-iodide symporter, gene SLC5A5. To generalize the intended target to other relatable targets, this assay endpoint is annotated to the transporter intended target family, where the subfamily is sodium-iodide symporter (NIS).
# hNIS-HEK293T-EPA cells were seeded with a MultiFlo FX dispenser (BioTek, Winooski, VT) into ScintiPlate-96 microplates (Perkin Elmer, Waltham, MA) at a density of 4.0x10^4 cells per well in 200uL growth media and incubated for 40 hours before experimentation. On day of the assay, carrier-free 125I (Perkin-Elmer, Waltham, MA; specific activity: 17.4Ci/mg) was diluted with Hanks' balanced salt solution (Sigma, St. Louis, MO) supplemented with 10mM HEPES (uptake buffer; pH 7.4) at 5uCi/mL (288pg 125I/mL uptake buffer; 2.30nM). The assay was initiated by washing cells twice with 200uL uptake buffer using a 96-well Tecan HydroSpeed plate washer (Tecan, Mannedorf, Switzerland). Uptake buffer (59.7uL) was then added back to each well. Chemical samples (350nL at 200X) were administered using the HDR tool as previously described to achieve a 1X chemical/0.5% final DMSO concentration with subsequent addition of 10uL of 125I dilution (final [125I]: 329pM; 2.88pg/well) for a final reaction volume of 70uL/well. Cells were incubated at room temperature for 2 hours and then washed twice with 200uL ice cold uptake buffer. All uptake buffer was aspirated from wells, plates were sealed, and read on a MicroBeta2 plate reader (Perkin Elmer, Waltham, MA) using a detection protocol to measure CPM corresponding to intracellular 125I concentration. Each chemical concentration (0.001, 0.01, 0.1, 1.0, 10, and 100uM) was assayed in triplicate with three independent biological replicate plates (3 sequential cell passages). Additionally, a concentration response of NaClO4 (0.001, 0.01, 0.1, 1.0, 10, and 100uM) served as a positive control inhibition curve on each RAIU assay plate. DMSO control wells were assayed on each plate as a measure of maximum iodide uptake for normalization and determination of intra- and inter-assay variation. (Toxicol In Vitro, 2017, 40:66-78).
Structure (SMILES),outcome,AC50
O=[N+]([O-])O,inactive,–
O=C(CCl)c1ccccc1,inactive,–
CC(C)(c1cc(Cl)c(O)c(Cl)c1)c1cc(Cl)c(O)c(Cl)c1,–,9.92 µM (active)
CC(=O)c1cc2c(cc1C)C(C)(C)C(C)CC2(C)C (stereo not given),inactive,–
CC(Cc1ccc(C(C)(C)C)cc1)CN1C[C@@H](C)O[C@@H](C)C1 (stereo not given in full),inactive,–
Cc1ccc(OP(=O)(Oc2ccc(C)cc2)Oc2ccc(C)cc2)cc1 (tested in a mixture with another compound),inactive,–
O=CNC(N1CCN(C(NC=O)C(Cl)(Cl)Cl)CC1)C(Cl)(Cl)Cl (stereo not given),inactive,–
CCCCCCCCCCCCCCCC[N+](C)(C)C,–,10.2 µM (active)
O=P(O)(Oc1ccccc1)Oc1ccccc1,inactive,–
O=C1Nc2ccc(Cl)cc2C(c2ccccc2)=NC1O (stereo not given),inactive,–
